Rows were chosen to be rich in hits. Some 18% of all compounds tested hit in one or more screens of this group.
KAT2A inh: qHTS Assay for Inhibitors of GCN5L2; Histone acetyltransferase KAT2A (Homo sapiens), Q92830; GCN5L2 HAT assay, ThioGlo1 CoA-SH fluorescence; Potency, µM (top dose mostly 58.9 µM), for inactives: at the highest dose activity change, negative = inhibition, most hits filed as inhibitors; 0.21% of 390,000 active
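ThioGlo1-coupled HAT assay: 20nM GCN5L2, 70uM acetyl-CoA, 75uM H3(1-25) peptide, pH 7.5. Fluorescence read at 340/540nm at start and after 20 min at room temperature.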
PLK1 PBD inh: qHTS for Inhibitors of PLK1-PDB (polo-like kinase 1 - polo-box domain): Primary Screen; Potency, µM, without a hit: max response, negative = inhibition, usual class: inhibitors; Plk1 PBD binding of FITC phosphopeptide, fluorescence polarization; AID 720504, 2013; Serine/threonine-protein kinase PLK1 (Homo sapiens), P53350; 2.8% of 360,000 active; note: series mostly up to about 57 µM; nearly all actives have a fitted effect of over 65% in size
TDP1 cell noCPT: qHTS for Inhibitors of human tyrosyl-DNA phosphodiesterase 1 (TDP1): qHTS in cells in absence of CPT; DT40 Tdp1-/- hTDP1 cells, no CPT, ATP luminescence, 48 h; Potency, µM (top dose mostly 46.2 µM), inactives show at the top dose activity change, negative = growth inhibition, most hits filed as inhibitors; 15% of 420,000 active; AID 686978, 2013; note: nearly all actives have a fitted effect of over 55% in size
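Cells were dispensed at 400 per well, compounds added by pin tool, plates incubated ≥48 hr at 37 °C, then CellTiter-Glo added for 30 min at room temperature before luminescence reading. Line: DT40 Tdp1-/- complemented with hTDP1; camptothecin omitted.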
DT40 TDP1 CPT: qHTS for Inhibitors of human tyrosyl-DNA phosphodiesterase 1 (TDP1): qHTS in cells in presence of CPT; chicken DT40 Tdp1-/-;hTDP1 cells + 20 nM CPT, ATP luminescence, 48 h; Potency, µM (titrated, usually from 46.2 µM), for inactives: at the highest dose activity change, negative = growth inhibition, most hits filed as inhibitors; 12% of 420,000 active; note: nearly all actives have a fitted effect of over 55% in size
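Cell growth measured by CellTiter-Glo luminescence after a minimum 48 h, 37 C compound exposure with 20 nM CPT in Tdp1-knockout DT40 cells stably expressing hTDP1, seeded 400/well; qHTS titration format.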
TDP1 inh: qHTS Assay for Inhibitors of Tyrosyl-DNA Phosphodiesterase (TDP1); Tyrosyl-DNA phosphodiesterase 1 (Homo sapiens), Q9NUW8; recombinant TDP1, AlphaScreen DNA substrate cleavage; Potency, µM (top dose mostly 130 µM), inactives show at the highest dose activity change, negative = inhibition, most hits filed as inhibitors; 0.28% of 350,000 active; note: nearly all actives have a fitted effect of over 40% in size
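Enzyme-compound mixtures sat 15 min at room temperature, followed by a 5 min reaction with 15 nM final substrate and 10 min with AlphaScreen beads. Recombinant human Tdp1 was used at 1 nM final.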
VDR inh: Inhibitors of the vitamin D receptor (VDR): qHTS. Vitamin D3 receptor (Homo sapiens), P11473. VDR-SRC2-3 peptide fluorescence polarization, 2 h. Potency, µM, inactives show max response, negative = inhibition, actives largely listed as inhibitors. 0.93% of 400,000 active
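Inhibition of the VDR/SRC2-3 peptide interaction is quantified by fluorescence polarization. Compounds (23 nl, pintool) incubate with the reagents for 2 hours at ambient room temperature.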
Numbers without * were called inactive; ? = inconclusive; . = no result shown. Calls come from the whole dose curve; as a rule, active = well fitted curve in the direction sought with a large enough effect; inconclusive = small, poorly fitted or top-dose-only effect, or another doubt; inactive = no such curve, though single readings can be large; an effect the other way counts as inactive or inconclusive. % is set by controls: 0 for no effect and ±100 for the full control effect; potency is the fitted concentration of half-maximal effect.

SMILES	KAT2A inh	PLK1 PBD inh	TDP1 cell noCPT	DT40 TDP1 CPT	TDP1 inh	VDR inh
Cc1ccccc1OCCC(=O)Nc1ccc(S(=O)(=O)N2CCCC2)cc1	.	1%	15µM*	21µM*	.	.
COc1ccc(NC(=O)CSc2nnc(NC(=O)C3CCC3)s2)c(OC)c1	-2%	-5%	-22%	5%	5%	-12%
O=C(O)c1ccccc1C(=O)Nc1ccc(Oc2ccccc2)cc1	-1%	-13%	-17%	15%	11%	20%
CC(=O)c1cc2c(cc1NC(=O)C1CC1)OCO2	1%	-3%	?	-13%	1%	15%
Cc1[nH]n(C(N)=S)c(=O)c1N=Nc1ccc(Br)cc1	-4%	?	16µM*	23µM*	.	-27%
Cc1ccc(Nc2c(-c3ccc(C)s3)nc3cccc(C)n23)cc1	.	.	13µM*	13µM*	6%	-12%
COc1cc(C(=O)/C=C/c2cccnc2)c([N+](=O)[O-])cc1OC	-5%	-20%	5.8µM*	5.2µM*	1%	50µM*
CCc1ccc(NC(=O)CC2C(=O)N(c3cccc(OC)c3)C(=O)N2Cc2ccc(F)cc2)cc1 (stereo not drawn)	-5%	.	18µM*	23µM*	3%	3%
O=C(CN(C1CCCCC1)S(=O)(=O)c1ccc(Cl)cc1)NCc1cccnc1	4%	-5%	16µM*	?	7%	4%
O=C(NC1CCCC1)c1ccc2c(c1)N(Cc1ccc(F)cc1)CCS2	-12%	-15%	?	?	3%	-22%
Fc1cccc(Cc2c(-c3ccccc3)nc3ccc(Br)cn23)c1	.	-4%	?	?	.	.
CC(=O)Nc1ccc(S(=O)(=O)N(Cc2cccnc2)Cc2cc3ccc(C)cc3[nH]c2=O)cc1	0%	0%	15µM*	?	4%	14%
CCN(CC)c1ccc(NC(=O)c2ccccc2OCC(=O)OC)cc1	-2%	-13%	4%	-8%	4%	-15%
COCc1cn(CC(C)n2c(=O)c3ccccc3n2Cc2cc(C(C)C)no2)nn1 (stereo not drawn)	.	-2%	3%	18%	.	.
Cc1ccc2cc(C#N)c(N3CCCN(S(=O)(=O)c4ccc(F)cc4)CC3)nc2c1	-12%	3%	15µM*	?	.	13%
Cc1c(Cl)cccc1-c1ccc(C(=O)N2CCN(c3ccc([N+](=O)[O-])cc3)CC2)o1	-2%	-3%	26µM*	?	6%	-1%
O=C(O)c1ccc(N2CCCS2(=O)=O)cc1	-3%	-7%	-7%	23%	2%	5%
CCCCn1c(/N=C/c2ccccc2NS(=O)(=O)c2ccc(C)cc2)nc2ccccc21	24%	-20%	23µM*	?	-5%	9%
CN(Cc1ccc(Cl)c(Cl)c1)C(=O)C1CSC2(C)CCC(=O)N12 (stereo not drawn)	-1%	5%	15µM*	15µM*	1%	-12%
Cc1nc(NC(=O)COC(=O)/C=C/c2ccco2)c(Cl)cc1Cl	-6%	-14%	28%	-6%	.	?
COc1cc(/C=C/C(=O)OCC(=O)N2c3ccccc3NC(=O)C2(C)C)cc(OC)c1OC	-1%	-1%	10µM*	18µM*	0%	-9%
COc1ccc(CNC(=O)COC(=O)c2cc(C)oc2C)cc1	.	-8%	-21%	-2%	.	.
O=C(O)c1cc(S(=O)(=O)N2CCN(c3ccccn3)CC2)ccc1Cl	-1%	1%	13%	18%	1%	12%

High-throughput results from PubChem BioAssay.
